From PubChem BioAssay
EphB4 antag – EphB4-ephrin-B2 interaction antagonism | EphB4 LBD / TNYL-RAW-Alexa532 peptide, fluorescence polarization | inhibition, % at 7 µM | 97,000 compounds, 0.15% hits;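 active = inhibition above the screen-wide mean inhibition plus 3 SD, cut at about 15% in these data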
CYP2C9 activ – increases human cytochrome P450 2C9 activity | 96,000 compounds, 1.4% hits | recombinant CYP2C9, luciferin-H conversion, luminescence; stronger effect = higher value; factor 1 = untreated enzyme, 0 = blocked | activation factor at 5 µM | P11712 | AID 1024;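 active = activation factor of 2 or more for CYP2C9 at a 5 µM dose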
Target sequence (P11712 whole entry, looked up): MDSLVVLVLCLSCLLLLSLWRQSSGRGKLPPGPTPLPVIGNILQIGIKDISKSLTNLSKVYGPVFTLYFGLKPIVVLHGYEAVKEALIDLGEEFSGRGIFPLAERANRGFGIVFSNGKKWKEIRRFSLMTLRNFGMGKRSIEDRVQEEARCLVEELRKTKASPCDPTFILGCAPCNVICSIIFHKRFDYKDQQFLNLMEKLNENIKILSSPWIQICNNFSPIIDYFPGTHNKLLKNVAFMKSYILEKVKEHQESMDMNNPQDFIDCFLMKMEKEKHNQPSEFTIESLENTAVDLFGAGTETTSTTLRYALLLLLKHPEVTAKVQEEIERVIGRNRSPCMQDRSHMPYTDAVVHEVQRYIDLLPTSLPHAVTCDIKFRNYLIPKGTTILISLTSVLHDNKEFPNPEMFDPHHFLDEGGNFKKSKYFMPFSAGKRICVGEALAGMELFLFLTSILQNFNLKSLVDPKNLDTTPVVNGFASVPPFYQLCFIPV
CYP2C9 inhib – human CYP2C9 inhibition | CYP2C9 Supersomes, luciferin-H conversion, luminescence | inhibition, % at 5 µM | 96,000 compounds, 20% hits | AID 777;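 active = blocking of liver enzyme CYP2C9 beyond about 50% at 5 µM, limit read from the data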
CYP2C19 inh – blocks human cytochrome P450 2C19. CYP2C19 Supersomes, luciferin-H EGE luminescence, 30 min. inhibition, % at 5 µM. 96,000 compounds, 21% hits. AID 778;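 active = CYP2C19 inhibition above a set limit at 5 µM in the primary screen, cut at about 50% in these data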
CYP2C19 act – increases human CYP2C19 enzyme activity; 96,000 tested, under 10 active; activation factor at 5 µM; recombinant CYP2C19, luciferin-H EGE luminescence; stronger effect = higher value; 0 = fully inhibited enzyme, 1 = untreated enzyme;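 active = activation factor of at least 2 at 5 µM in the primary screen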
Large screens that a line does not name were inactive. An excerpt weighted towards active compounds, which were near 27% of everything screened.

c1ccc(-c2nc3c(ccc4ccccc43)[nH]2)nc1	none (no result: CYP2C9 activ, CYP2C9 inhib, CYP2C19 inh, CYP2C19 act)
O=C1/C(=C/c2ccc(N3CCOCC3)o2)SC(=Nc2ccccc2)N1CCc1c[nH]c2ccccc12	CYP2C9 inhib 63.1
Cc1ccc(OCCN2C(=O)c3ccccc3C2=O)c(C)c1	none
O=C(CNC(=O)c1ccco1)NCC(=O)OCc1ccc(Cl)cc1	none
Cc1ccc(S(=O)(=O)N(CC(=O)N2CCN(c3ccc(F)cc3)CC2)C2CCCCC2)cc1	CYP2C9 inhib 52
Cc1ccccc1CSCCNS(C)(=O)=O	none
CN(C)Cc1nc2ccccc2c(=O)n1Cc1nc(C(C)(C)C)cs1	CYP2C9 inhib 93, CYP2C19 inh 82
CCOC(=O)c1c(C)[nH]c(C(=O)CN2C(=O)NC(C)(c3ccc4ccccc4c3)C2=O)c1C (stereo not given)	CYP2C9 inhib 62
COc1cc(CNCc2ccco2)ccc1OCc1ccccc1	CYP2C19 inh 52
Cc1[nH]nc2c1C(Cc1ccccc1)C(C#N)=C(N)O2 (stereo not given)	CYP2C19 inh 65.5
CCc1ccc(OCC(=O)Nc2ccc(S(=O)(=O)N3CCCC3)cc2)c(Br)c1	none
Cc1cc(NC(=O)CN2CCN(S(=O)(=O)c3ccc4ccccc4c3)CC2)no1	none
CC(C)C1C(C#N)=C(N)Oc2n[nH]c(-c3ccccc3)c21 (stereo not given)	none (no result: CYP2C9 activ, CYP2C9 inhib, CYP2C19 inh, CYP2C19 act)
CCOc1ccc(C(C)=O)cc1COC(=O)C1=COCCO1	CYP2C19 inh 64
CCc1ccc(N/C(SCc2ccccc2C)=C(/C#N)C(=O)NCc2ccco2)cc1	CYP2C9 inhib 64, CYP2C19 inh 57
CCOC(=O)C1=C(N)Oc2c(c(=O)[nH]c3ccccc23)C1c1ccccc1 (stereo not given)	CYP2C9 inhib 74
C=CCNC(=O)CSc1nnc(-c2ccccc2Cl)n1-c1c(C)n(C)n(-c2ccccc2)c1=O	none
CCOC(=O)C1=C(C)C(c2ccccc2OC)NC(=S)N1 (stereo not given)	CYP2C19 inh 53
CCOC(=O)CNC(=O)CNC(=O)c1ccc(OC)cc1	none (no result: EphB4 antag)
CC1(C)CC(C)(O)P(=O)(c2ccccc2)O1 (stereo not given)	none (no result: EphB4 antag)
COc1cc2c(c(OC)c1)C(c1cccc(OC)c1OC)CC(=O)N2 (stereo not given)	none (no result: CYP2C9 activ, CYP2C9 inhib, CYP2C19 inh, CYP2C19 act)
O=S1(=O)C=C(Sc2nnc(-c3ccccc3)o2)c2ccccc21	none (no result: EphB4 antag)
COc1ccc(OC)c(NC(=O)CCn2cccc2)c1	none
Cc1cccc(OCCCn2ccnc2)c1	CYP2C9 inhib 67.5, CYP2C19 inh 99.8
CCn1c(SCc2ccc(Cl)cc2)nnc1-c1ccccc1	none (no result: CYP2C9 activ, CYP2C9 inhib, CYP2C19 inh, CYP2C19 act)
O=C1Nc2ccccc2N(O)N1c1cc(-c2cccc(Cl)c2)no1	none
CCOC(=O)CSc1nnc2n(C3CCCCC3)c(=O)c3c4c(sc3n12)CCCC4	CYP2C9 inhib 63.0, CYP2C19 inh 53.8 (no result: EphB4 antag)
CSc1cccc(-n2c(C)cc(C(N)=O)c2C)c1	EphB4 antag 16, CYP2C19 inh 69
O=C(NCc1ccc(F)cc1)c1cnc2n(c1=O)CCS2	none
N#C/C(=C\c1ccccc1Cl)C(=O)NC(=O)Oc1ccccc1	none
COc1ccc(C)cc1S(=O)(=O)N(CC(N)=O)Cc1ccccc1	CYP2C19 inh 99
CNc1nc(-c2ccccc2)nnc1C(F)(F)F	CYP2C9 activ 4.1
O=C(CCN1C(=O)C2C3C=CC(C3)C2C1=O)NC1CCCc2ccccc21 (stereo not given)	none
COc1ccc2nc(NC(=O)CNS(=O)(=O)c3cccs3)sc2c1	CYP2C19 inh 63.6
C=CCOC(=O)Nc1ccc(Cl)cc1NC(=O)OCC=C	CYP2C9 inhib 65, CYP2C19 inh 93
CN1CCN(c2nc(-c3ccncc3)nc3ccccc23)CC1	none
COc1ccc(NC(=O)C(NS(=O)(=O)c2ccc3c(c2)CCCN3C(C)=O)C(C)C)c(OC)c1 (stereo not given)	CYP2C9 inhib 64.5
O=C(c1cnsn1)N1CCN(c2ccccc2)CC1	none
CSc1ccc(/C=C/C(=O)c2ccc(NC(=O)Cc3ccccc3)cc2)cc1	none
O=C(Nc1nc(-c2ccccc2)ns1)c1cccs1	none
CC(C)Oc1cc(NC(=O)CS(=O)CC(=O)Nc2cccc(C(F)(F)F)c2)c(Cl)cc1Cl (stereo not given)	none
CCOc1cc(C)c(S(=O)(=O)Nc2ccc(Cl)cn2)cc1C	CYP2C9 inhib 95, CYP2C19 inh 78
O=C(Nc1ccccn1)c1ccc2ccccc2n1	none
